NALP3 yeast inh – NALP3 inflammasome inhibitors in reconstituted yeast, primary screen, luminescence, uHTS | Yeast reconstituted NLRP3/ASC/caspase-1, beta-gal luminescence, 24 h | inhibition, % at 10 µM | hit rate 0.39% among 330,000;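 active means inhibition of 50% or more; inactive means inhibition below 50%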;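 further: plate controls were induced DMSO wells for no effect and uninduced yeast grown without galactose for full effect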
Mot1-301 SUMO – yeast Mot1-301 growth rescue at high temperature, primary screen, SUMOylation pathway inhibitor project, S. cerevisiae, ATP luminescence, 38.5C | S. cerevisiae Mot1-301 growth rescue; percent above DMSO median, 100 means doubled | growth rescue, % at 18.8 µM | hit rate 1% among 320,000;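 active means every valid replicate shows activation above 250% relative to neutral control wells; inactive means the rest, any valid replicate at or below 250%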;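 further: OY570 slx delta 5 strain wells were the positive control but not used for scaling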
NALP1 inh – NALP1 inflammasome inhibitors in reconstituted yeast, colorimetric, S. cerevisiae, triplicate retest. S. cerevisiae NALP1/ASC/caspase-1 growth, X-gal OD620, 72 h. inhibition, % at 10 µM. hit rate 0.61% among 280,000; in the data active means inhibition mostly above about 24%, no sharp cut-off; inactive means mostly below about 32%
PolyA inh – polyadenylation inhibitors in yeast reporter cells, primary screen, luminescence, S. cerevisiae; activity score, % at 12 µM; hit rate 0.02% among 300,000; S. cerevisiae SKY197-pL101 polyadenylation reporter, beta-gal luminescence; efflux-impaired pdr1/pdr3 knockout yeast; score 100 = 6 SD above DMSO;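 active means lowest replicate activity score at least 50, where 100 means six control SD above control mean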;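 further: yeast exposed to compound for 9 h at 30 °C; higher score means more reporter readthrough which indicates perturbed polyadenylation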
Yeast Mot1 SUMO – growth restoration of Mot1-301 yeast on galactose, dose response, SUMO pathway inhibitor project, whole organism, S. cerevisiae, ATP luminescence, cherry-picked samples; shares compounds with Mot1-301 SUMO; S. cerevisiae Mot1-301 galactose growth, 24 h; -100 = growth of slx-deleted rescue strain; growth activity, percent, % at 42 µM; 2,300 tested, under 10 active; AID 493004, 2010;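 active means Signal drops as the depositor expects, and the fitted half-maximal dose is no more than ten times the top valid tested dose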;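 further: more negative values mean stronger growth rescue toward the control strain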
The depositor's hits bear a star; u = inconclusive; x = no result shown; + = active, no number. Compounds with a hit are over-represented: about 1.8% of the library has one in this group of screens.

SMILES	NALP3 yeast inh	Mot1-301 SUMO	NALP1 inh	PolyA inh	Yeast Mot1 SUMO
Cc1oc2c(c1C(=O)Nc1cccc(C(=O)O)c1)CCCC2	10	-9	-18	14	x
O=[N+]([O-])c1ccc(O)c2cccnc12	24	13	23	0	x
Oc1[nH]c2ccccc2c1/C=N/N1CCCCC1	9	393	16	7	x
C(=N\Nc1ccc2nncn2n1)/c1ccccn1	4	499*	-7	5	0
CNC(=O)COC(=O)c1cc(NC(=O)c2ccco2)c(OC)c(OC)c1	-2	-8	4	-3	x
Cc1ccc(-c2c(C)n([O-])c3c([n+]2=O)CCCC3)cc1	23	-33	1	-6	x
C[C@@]12C(=O)Nc3cc(F)ccc3C(=O)N1[C@H]1c3ccccc3OC[C@@H]1[C@@H]2c1ccccc1	18	+	x	x	0
CC(=O)Nc1ccc(Oc2nc(-c3ccccn3)nc3ccccc23)cc1	0	-5	19	7	x
OCCN1CN=C(Nc2nc3ccccc3o2)NC1	12	+	1	-9	0
Cc1ccc(CNC(=O)CCCCn2c(=O)[nH]c3ccsc3c2=O)cc1	12	-12	-2	18	x
CCOC(=O)C1CCN(C(=O)c2sccc2Cl)CC1	7	567*	9	4	1
COc1ccccc1/C=N\Nc1cn[nH]c(=O)c1Cl	14	x	6	-5	x
O=[N+]([O-])c1cc(Br)c2nsnc2c1N1CCOCC1	28	32	13	-23	x
CCc1ccccc1NC(=O)N[C@@H](C)C(=O)OC	-7	650*	-20	15	0
O=C(NNC(=O)c1ccccc1O)c1ccco1	10	+	16	-4	0
CC(C(=O)Nc1ccc(S(=O)(=O)N2CCOCC2)cc1)N(c1ccccc1)S(C)(=O)=O (stereo unspecified)	6	-17	1	-7	x
Cc1ccc(C)c(N2CCN(C(=O)Cn3c(=O)oc4cc(S(=O)(=O)N5CCCC5)ccc43)CC2)c1	-4	3	22	-7	x
O=C(Nc1ccc2c(c1)oc1ccccc12)C1CC1	40	+	4	-16	0
Cc1ccc(C(=O)N/C(=C\c2cccs2)C(=O)NCc2ccncc2)cc1	8	612*	4	28	1
CCN(CC)c1ccc(/C=N/NC(=O)C(O)(c2ccccc2)c2ccccc2)o1	-9	-4	31	-2	x
COc1cccc(OC)c1C(=O)Nc1ccc2c(c1)N(S(=O)(=O)c1cccs1)CCC2	3	490*	17	4	0
COc1ccc(CCN2CC(C(=O)N(C)CC(=O)Nc3cccc(F)c3)CC2=O)cc1OC (stereo unspecified)	21	451*	16	13	0
COc1cc(-c2nnc(SCC#CCO)o2)cc(OC)c1OC	13	967*	23	-16	1
O=C(NC(=S)Nc1ccccc1N1CCCC1)c1ccc([N+](=O)[O-])cc1	21	407*	6	0	0
CCn1nccc1C(=O)Nc1nccs1	5	706*	32	x	0
SMILES	NALP3 yeast inh	Mot1-301 SUMO	NALP1 inh	PolyA inh	Yeast Mot1 SUMO
O=C(Cn1nc(C(=O)O)c2ccccc2c1=O)c1c[nH]c2ccccc12	1	3	0	1	x
O=C(O)/C=C/c1cccnc1	-11	399*	-6	-9	0
CNS(=O)(=O)c1cccc(C(=O)NCC2(N3CCCCC3)CCCCC2)c1	24	402*	0	3	0
Cc1cccc(C)c1NC(=O)CN(C)C(=O)[C@H](C)NC(=O)c1ccco1	18	-3	x	x	x
CN[C@H](CC(=O)O)C(=O)O	11	307*	x	-6	x
COc1ccc(N2C(=O)CCC(C(=O)NCc3cccnc3)C2c2ccc(OC)c(OC)c2)cc1 (stereo unspecified)	-3	359*	-19	u	1
O=C(NC1CCCCC1)c1n[nH]c2c1CCCCC2	12	364*	x	x	-2
COc1cc(S(=O)(=O)NC2CCCC2)c(OC)cc1C	4	435*	13	-15	0
Cc1ccc(C(c2c(C)nn(-c3ccccc3)c2N)c2c(C)nn(-c3ccccc3)c2N)cc1	-7	-5	30	-1	x

High-throughput results: PubChem, several laboratories
